This is part of a sample that, as a whole, favours compounds with a hit. Of some 83,000 tested, about 20% had one in any assay.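 The endpoint reported here, percent growth, reads 100 for growth as untreated, 0 for no net growth and -100 for all cells dead.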 Calls of active or inactive are those of the source. Rule for the calls: active = growth percent below 10; inactive = the rest.

For the experiment, the system named is PC-3 prostate. The experiment can be described thus: NCI-60 one-dose screen, 48 h (100 = growth as untreated, 0 = no growth, -100 = all killed). The conditions noted are these: 10 µM.
Regarding `COc1ccc(C2c3sc4ccc(C)cc4c3Oc3nc(N)nc(N)c32)cc1` (stereo not drawn), the growth was 79.8% (inactive).

For `Cc1cc(N=C2NC(=O)S/C2=C\c2ccc(F)cc2)n[nH]1`, the growth was 6.14% (active). With `Cn1cc(-c2nnc(N)nc2-c2c[nH]c3ccccc23)c2cc(Br)cnc21`, the growth was 45.7% (inactive). For `O=C(CC(=O)Nc1ccc(Oc2ncnc3scc(Nc4n[nH]c(=S)s4)c23)cc1)Nc1ccc(Cl)cc1`, the growth is 74% (inactive). Take `O=C1NC2C=CC=CC2/C1=C1/SC(=S)N(C2CC(=O)N(c3ccc(Br)cc3)C2=O)C1=O` (stereo not drawn): the growth is 76.6% (inactive). With `CC1(C)CC(=O)C2=C(C1)N(Cc1ccc(C(=O)O)cc1)C1=C(C(=O)CC(C)(C)C1)C2c1ccc(Cl)cc1` the figure was 109% (inactive). In the case of `Cc1ccc2c(c1)C(=O)/C(=C/c1ccc([N+](=O)[O-])cc1)S2`, the growth was 94.5% (inactive). For the molecule `O=C(Nc1ccc(OCc2ccc(Cl)cc2)cc1)Nc1ccc(Cl)c(C(F)(F)F)c1`, the growth is -7.44% (active). Turning to `Cn1cc(-c2nc(N)nnc2-c2c[nH]c3ccccc23)c2cc(Br)cnc21`, the growth was 13.3% (inactive). Regarding `O=C(CSc1nc2ccccc2c(=O)n1-c1ccc(Cl)cc1)Nc1ccc(-c2nc3ccccc3[nH]2)cc1`, the growth was -54.2% (active). With `Cc1ccc2c(c1)C(=O)/C(=C/c1c[nH]c3ccccc13)S2` the figure was 23.7% (inactive). Consider `COc1cccc(O)c1/C=C1\SCc2cc3c(OC)cccc3[o+]c21`, for which the growth is 97.9% (inactive). Regarding `COc1cc(C2CC(c3ccc(Oc4ccc(Cl)cc4)cc3)=NN2c2nc(-c3ccc(Cl)cc3)c(C#N)c(N3CCOCC3)n2)cc(OC)c1OC` (stereo not drawn), the growth is 92% (inactive).
